From PubChem BioAssay
An excerpt weighted towards active compounds, which were near 4.1% of everything screened.
USP2a inhib: blocks human ubiquitin-specific protease USP2a. USP2a enzymatic assay, qHTS inhibition. AID 927. O75604. 0.1% of 60,000 active. Potency, µM (top dose mostly 38.3 µM), hits mostly inhibitors; also: nearly all actives have a fitted effect of over 60% in size
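20 nM USP2 core + cpd, 30 min RT; add 20 nM Ub-PLA2/20 uM NBD C6-HPC; read Ex460/Em535 at 0 h and 2.5 h. Normalized to NEM; qHTS curve fit/classification.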
GBA activity: alters purified human glucocerebrosidase activity | purified enzyme, resorufin glucoside fluorescence (screen aimed at inhibitors), 20 min | 1.1% of 48,000 active | Potency, µM | P04062 | AID 360; in the data active = potency below about 15 µM; inconclusive = mostly about 16 µM to 33 µM;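 also: the screen sought inhibitors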
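Compounds titrated against 0.2 nM normal enzyme, 30 uM resorufin beta-D-glucopyranoside substrate, citrate/phosphate buffer with taurocholate and tween-20, pH 5.9. Reaction ran 20 min at room temperature; fluorescence (Ex 548/Em 600) gave AC50.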
Bst PK mod: modulators of Bacillus stearothermophilus pyruvate kinase; purified pyruvate kinase, luminescence ATP production; ribose 5-phosphate activator present at AC10; Potency, µM; 1.2% of 51,000 active; AID 361; in the data active = potency below about 11 µM; inconclusive = mostly about 12 µM to 25 µM;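 the screen sought inhibitors and activators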
HEK293 cAMP ctrl: raises cAMP in parental HEK293 cells, TSHR agonist counter-screen; 2.5% of 73,000 active; parental HEK293 CNG cAMP sensor, membrane potential fluorescence; Potency, µM (titrated, usually from 57.1 µM), most hits filed as activators; also: nearly all actives have a fitted effect of over 55% in size
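Counterscreen for endogenous-receptor signalling: CNG-channel HEK 293 cells report cAMP rise by membrane depolarization. After 60 min dye equilibration with 100 uM RO 20-1724, compounds incubated 30 min before bottom-read fluorescence at 590 nm.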
UbGFP stabilizer: inhibits proteasome, raising ubiquitin-GFP reporter fluorescence; Ubiquitin-GFP reporter cells, proteasome inhibition, GFP fluorescence; response scale: untreated = 0%, 10 µM MG-132 = 100%; Potency, µM (top dose mostly 45.9 µM), actives largely listed as activators; 67,000 tested, under 10 active; AID 526; active = well fitted activation curve with a large enough effect, not every such curve was filed as active; inconclusive = small, poorly fitted or top-dose-only effect, or another doubt; inactive = no such curve, though single readings can be large or run the other way
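U2OS cells stably expressing ubiquitin(G76V)-GFP, seeded overnight in 0.5% FBS medium, were exposed to compounds (qHTS, 46 uM to 2.9 nM) for 4 hr at 37 °C. GFP-positive cells were counted by laser cytometry (488 ex/515 em), normalized between basal and 10 uM MG-132.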
TSHR agonist: agonists of human thyroid stimulating hormone receptor; P16473; HEK293-CNG-TSHR cells (CNG channel as cAMP sensor), membrane potential dye, cAMP; Potency, µM (titrated, usually from 57.1 µM), usual class: activators; 0.48% of 73,000 active; AID 926; active = well fitted activation curve with a large enough effect in the main read-out, with a control signal flat, not every such curve was filed as active; inconclusive = small, poorly fitted or top-dose-only effect, or a change in a side signal; inactive = no such curve, though single readings can be large or run the other way; reference of the percent scale not stated here;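 also: the control signal comes from parental cells without the receptor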
Target sequence (P16473 whole entry, looked up): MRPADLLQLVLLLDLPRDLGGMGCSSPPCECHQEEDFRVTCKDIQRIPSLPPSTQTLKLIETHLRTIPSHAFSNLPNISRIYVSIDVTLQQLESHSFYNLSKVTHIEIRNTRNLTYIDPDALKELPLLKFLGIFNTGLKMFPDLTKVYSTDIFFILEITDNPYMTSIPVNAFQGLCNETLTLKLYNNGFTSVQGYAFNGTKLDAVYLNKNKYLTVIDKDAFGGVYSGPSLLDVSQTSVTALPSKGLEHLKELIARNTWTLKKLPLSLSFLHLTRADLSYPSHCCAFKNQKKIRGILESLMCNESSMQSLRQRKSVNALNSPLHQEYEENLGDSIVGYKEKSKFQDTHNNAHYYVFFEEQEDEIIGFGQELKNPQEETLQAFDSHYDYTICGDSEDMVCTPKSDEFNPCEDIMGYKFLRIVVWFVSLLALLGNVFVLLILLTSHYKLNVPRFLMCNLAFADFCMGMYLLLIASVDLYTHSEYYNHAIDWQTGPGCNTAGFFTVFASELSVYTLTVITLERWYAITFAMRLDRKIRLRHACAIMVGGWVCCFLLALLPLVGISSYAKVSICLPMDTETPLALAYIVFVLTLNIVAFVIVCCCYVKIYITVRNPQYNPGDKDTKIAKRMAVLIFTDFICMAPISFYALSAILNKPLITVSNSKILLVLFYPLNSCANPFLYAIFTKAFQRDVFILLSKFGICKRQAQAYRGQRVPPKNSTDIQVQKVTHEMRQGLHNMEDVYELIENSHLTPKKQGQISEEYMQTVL
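HEK 293 cells stably expressing TSHR and a modified CNG channel, with CNG-only parental cells as counterscreen, were preloaded 60 min at room temperature with membrane potential dye containing 100 uM RO 20-1724. Compound exposure was 30 min, and depolarization was read as fluorescence at 590 nm.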
A number is an active result; 0 = inactive; ? = inconclusive; - = no result shown; [ ] = dose if it differs, or a comment. Unless noted, calls follow the shape of the dose curve; as a rule, active = well fitted curve in the direction sought with a large enough effect; inconclusive = small, poorly fitted or top-dose-only effect, or another doubt; inactive = no such curve, though single readings can be large; an effect the other way counts as inactive or inconclusive.

SMILES | USP2a inhib | GBA activity | Bst PK mod | HEK293 cAMP ctrl | UbGFP stabilizer | TSHR agonist
Cn1c(=O)[nH]c(=O)c2c1nc(SCCN1CCOCC1)n2Cc1ccccc1 | 0 | 8.99 | 0 | 0 | 0 | 0
C(=C\c1ccccc1)/CSc1nnc(-c2ccccn2)n1Cc1ccco1 | 0 | 0 | 0 | 20µM | 0 | ?
COC(=O)[C@@]1(Cc2ccccc2)[C@H]2c3cc(C(=O)N(C)C)n(Cc4ccccc4)c3C[C@H]2CN1C(=O)c1ccccc1 | - | - | - | 2.5µM | - | ?
COC(=O)c1cccc(NC(=O)c2cc3sccc3n2C)c1 | 0 | 0 | - | 13µM | 0 | ?
NC1=NC2(CCC(c3ccccc3)CC2)n2c(nc3ccccc32)N1 (centres undefined) | 0 | 15 | 0 | 0 | 0 | 0[11.4 µM]
COc1ccc(-n2nnnc2-c2cccc(OC)c2)cc1 | 0 | 0 | 0 | ? | 0 | ?
CC(C)CC(c1nnnn1C1CCCC1)N1CCN(C(=O)c2ccco2)CC1 (centres undefined) | 0 | 0 | 0 | 7.9µM | 0 | ?
O=C(Nc1ccc([N+](=O)[O-])cc1Cl)c1cc(Cl)ccc1O | 0 | - | - | 0.5µM | 0 | ?
O=C(C1CCN(S(=O)(=O)c2ccc3ccccc3c2)CC1)N1CCN(c2ncccn2)CC1 | 0 | 0 | 0 | 25µM | 0 | ?
CCCn1c(SCC(=O)Nc2ccccc2N2CCCCC2)nc2c1c(=O)n(C)c(=O)n2C | 0 | 0 | 0 | 1µM | 0 | ?
O=C(NC1CCCCC1)C(c1ccco1)N(Cc1cccs1)C(=O)Cn1nnc2ccccc21 (centres undefined) | 0 | 0 | 0 | 15.8µM | 0 | ?
Cc1nc2sc3c(c2c2nc(-c4ccco4)nn12)CCCC3 | 0 | 0 | 0 | 32µM | 0 | ?
COc1ccc(OC)c(C2=Nn3c(nnc3-c3cccc(OC(C)C)c3)SC2)c1 | 0 | 0 | 0 | 25.1µM | 0 | ?
COc1ncc2nc(C)c(=O)n(CCc3ccccc3)c2n1 | 0 | - | - | ? | 0 | ?
COc1ccc(-c2cc(C(F)(F)F)nc(NCc3ccco3)n2)cc1OC | 0 | 0 | 0 | 10µM | 0 | ?
Cc1cccc(-c2nnc(-c3ccc(N)cc3)o2)c1 | 0 | 0 | 9 | 0 | 0 | 0
COc1ccccc1NC(=O)CSc1nnc(-c2ccccn2)n1Cc1ccco1 | 0 | 0 | - | 0 | 0 | -
CC(C)n1c(-c2ccc(N(C)C)cc2)nc2ccccc21 | 0 | 0 | - | 0 | 0 | 0
COC(=O)[C@@]1(Cc2ccc(OC)cc2)[C@H]2c3cc(C(=O)N4CCCC4)n(CCN4CNCC4=O)c3C[C@H]2CN1C(=O)c1ccccc1 | - | - | - | 0 | - | 0
CCCC(c1nnnn1C1CCCCC1)N1CCN(c2ncccn2)CC1 (centres undefined) | 0 | 0 | 0 | 0 | 0 | 0
O=S(=O)(c1cccs1)N1CN(CC2CCCO2)c2nc3ccccc3nc21 (centres undefined) | 0 | 0 | 0 | 0 | 0 | 25µM
CO/N=C\c1ccc(C(=O)N2[C@H](c3ccc(C)cc3)[C@@H](C)CC[C@H]2C(=O)OC)cc1 | - | - | - | 2µM | - | ?
COC(=O)c1ccccc1NC(=O)Cn1c(-c2nonc2N)nc2ccccc21 | 0 | 0 | 0 | 16µM | 0 | ?
CN(C)S(=O)(=O)c1ccc(S(=O)(=O)N(Cc2ccccn2)Cc2ccco2)cc1 | 0 | 6.7 | 0 | 0 | 0 | 0
COc1cc2c(cc1OC)[C@H](c1ccccc1)CN(C)CC2 | 0 | - | - | 0 | 0 | 0
SMILES | USP2a inhib | GBA activity | Bst PK mod | HEK293 cAMP ctrl | UbGFP stabilizer | TSHR agonist
CN1CCN(C(=O)c2cc(Cl)ccc2Cl)CC1 | 0 | - | - | 32µM | 0 | ?
Fc1ccc(Cn2nnc(-c3ccc(CN4CCOCC4)cc3)n2)cc1 | 0 | - | 0 | 0 | 0 | 0
O=S(=O)(c1cccs1)N1CN(Cc2cccs2)c2nc3ccccc3nc21 | 0 | 0 | 0 | ? | 0 | ?
Cc1cc(/C=c2/sc3nc4ccccc4n3c2=O)c(C)n1-c1ccccn1 | - | - | 0.84 | - | - | -
CN(C)/N=N\c1nc[nH]c1C(N)=O | 0 | - | - | ? | 0 | ?
Cc1ccc(-c2nc(CS(=O)(=O)CC(=O)N3CCc4ccccc4C3)c(C)o2)cc1 | - | - | - | 1.6µM | 0 | ?
COCCNc1nc(C)nc2c1nc(-c1ccccc1)n2CCN(C)C | - | - | - | 0 | 0 | 0
N#CCCn1c(=O)c(-c2ccc(Cl)cc2)nc2cnc(N3CCOCC3)nc21 | 0 | - | - | 0 | 0 | 0
COc1cccc(-c2nccc(NCCc3c[nH]c4ccc(OC)cc34)n2)c1 | ? | - | - | 0 | 0 | 0
COCCNC(=O)C(c1ccccc1C)N(CCOC)C(=O)Cn1nnc2ccccc21 (centres undefined) | 0 | 0 | 0 | 0 | 0 | 0
CN1CCc2c(sc3c2C(=O)NC(c2ccco2)N3)C1 (centres undefined) | 0 | 0 | 0 | 0 | 0 | 0
O=c1/c(=C\c2cccnc2)sc2nc3ccccc3n12 | 0 | 0 | - | ? | 0 | ?
